# Reference: PubChem BioAssay AID2685 (National Center for Advancing Translational Sciences (NCATS), 2010)
# Among all 320,000 compounds or so, about 2,100 (0.66%) were called active. Inconclusive results (about 53%) are left out. Calls follow the shape of the dose curve; as a rule, active = well fitted inhibition curve with a large enough effect in the signal ratio, with a control signal flat (not every such curve was filed as active); inconclusive = small, poorly fitted or top-dose-only effect, or effect the other way, or a change in a side signal; inactive = flat fitted curve, though single readings scatter; the % refers to the signal ratio. Many of the other results were omitted from the sample, so actives are more common in it than they were.
# Test: qHTS Assay for Lipid Storage Modulators in Drosophila S3 Cells;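 as to cell number change: cells counted by Cell Tracker Red CMTPX staining in the red channel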
# Settings: BODIPY lipid droplet fluorescence, 18-24 h, cells fed with added oleic acid; cell number change: measured here: cell count max response; series mostly up to 46.1 µM
# Summary of the method: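 Drosophila S3 cells loaded with oleic acid (400 uM, as added) and compounds at several concentrations; lipid droplets imaged by 488-nm laser-scanning cytometry, 500–530 nm intensity and object ratio to cell channel. Percent activity normalized to 20 uM Triacsin C.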
# Potency is read from the fitted curve at half-maximal effect.
Compound,Potency,cell number change [%],outcome
Cc1ccc(CSc2nc3ccccc3c(=O)n2C)cc1,16.4 µM (active),10.9,
O=C(CSc1ccc(-c2ccccn2)nn1)NCc1ccccc1,inactive,3.17,
Cc1ccc(NC(=O)CCC(=O)Nc2ccc(C)cc2)cc1,inactive,-16.8,
O=C(CSc1nc2ccccc2c(=O)[nH]1)Nc1ccc(S(=O)(=O)N2CCCC2)cc1,inactive,-0.593,
CCOC(CCn1c(SCC(=O)NC2CCCC2)nc2ccccc2c1=O)OCC,inactive,7.57,
O=c1c2ccccc2nnn1CCN1CCOCC1,inactive,-18.2,
O=C(Nc1cccc(-n2cnnn2)c1)c1ccoc1COc1ccc(Cl)cc1,29.1 µM (active),-18.1,
CN1CCCC(OC(=O)c2cccc(S(=O)(=O)N3CCCCCC3)c2)C1 (centres undefined),inactive,5.11,
CC(=O)c1cccc(NC(=O)c2cccc(S(=O)(=O)N3CCOCC3)c2)c1,inactive,0.952,
C=CCN(C(=O)c1csnn1)C(C(=O)NC1CCCC1)c1ccccc1 (centres undefined),inactive,15.2,
O=C(COc1ccc(S(=O)(=O)N2CCOCC2)cc1)Nc1ccccc1F,,,inactive [at 0.0737 µM]
Nc1nc2ccc(C(=O)Nc3ccccc3)cc2s1,inactive,-10.8,
COc1ccccc1CN(C)C(=O)C(c1ccccc1)c1ccccc1,20.6 µM (active),14.8,
Cc1c(N)cccc1N,inactive,16.6,
O=C(Nc1ccc(S(=O)(=O)N2CCOCC2)cc1)c1ccco1,inactive,,
C/C(=N/NS(=O)(=O)c1cccc([N+](=O)[O-])c1)c1c[nH]c2ccccc12,inactive,,
CCc1[nH]nc(C(=O)N2CCCC(Nc3cccc(F)c3)C2)c1C (centres undefined),inactive,0.697,
O=C(Nc1ccc(N2CCCC2)c(Cl)c1)c1ccc([N+](=O)[O-])o1,inactive,2.06,
CCOC(=O)C1(Cc2cccc(Cl)c2)CCCN(C(=O)c2cc(C)on2)C1 (centres undefined),inactive,6.36,
O=C(CSc1ccc(Cl)cc1)Nc1cccc(-c2nc3ncccc3o2)c1,1.3 µM (active),-12.7,
COc1ccc(CCNC(=O)CC2Nc3cc(C)c(C)cc3NC2=O)cc1OC (centres undefined),inactive,21.5,

Compound,Potency,cell number change [%],outcome
CC(C)(/C=N/O)N(O)C=C1C=CC(=O)C=C1,inactive,1.11,
Cc1c(C(=O)N(Cc2ccccc2)C2CCS(=O)(=O)C2)oc2ccccc12 (centres undefined),inactive,19,
Cc1ccc(NC(=O)CCC(=O)OCCCC(F)(F)C(F)(F)F)cc1,inactive,-12.9,
CC(=O)c1cc(C(=O)Nc2ccc3ccccc3c2)c(C)o1,inactive,16,
Cc1cc(C)c(NC(=O)CS(=O)CC(=O)NCC2CCCO2)c(C)c1 (centres undefined),inactive,3.77,
COc1ccccc1C(=O)N1CCN(Cc2nc(CC3CC3)no2)CC1,inactive,10.8,
O=C(CSCC(=O)NCc1ccco1)NCc1ccco1,6.51 µM (active),16.7,
CC1(C)Cc2c(cnn2-c2cccc(F)c2)C(NC(=O)CN2CCCC2=O)C1 (centres undefined),inactive,-1.15,
COc1ccc(S(=O)(=O)Nc2c(NC3CCCCC3)c3ccccc3oc2=O)cc1Cl,inactive,-20.1,
O=C(NCCN1CCN(C(=O)c2ccc([N+](=O)[O-])cc2)CC1)C(=O)NCc1ccccc1,inactive,-7.25,
COc1ccc(C2C(C(=O)NCc3ccccn3)c3ccccc3C(=O)N2C)cc1OC (centres undefined),inactive,,
COc1cc(C(=O)N(Cc2ccc(C)o2)C2CCS(=O)(=O)C2)cc(OC)c1OC (centres undefined),inactive,-6.11,
CCOC(=O)c1sc2ccc(S(=O)(=O)N3CCOCC3)cc2c1N,inactive,-11.9,
CC(=O)NNC(=S)NCCc1ccccc1,inactive,6.47,
O=C(CSc1nnc2c(n1)[nH]c1ccc(F)cc12)NC1CC1,20.6 µM (active),-6.52,
Cc1cccc(/C=N/NC(=O)c2cc(Br)ccc2O)n1,inactive,0.985,
COC(c1ccccc1)c1nnc(CCC(=O)NCCc2ccc(Cl)cc2)o1 (centres undefined),14.6 µM (active),-7.97,
O=C(CSc1ccccc1)Nc1nnc(COc2ccc(Cl)cc2)s1,9.2 µM (active),-4.77,
CCOc1ncccc1C(=O)OCC(=O)N1CC(=O)Nc2ccccc21,inactive,,
CCC(C)(C)NC(=O)CN(C(=O)c1csnn1)c1cccc2c1CCCC2,inactive,-10.5,
CCCC(=O)Nc1cc(C(=O)O)ccc1Sc1ccccc1,inactive,-3.48,

Compound,Potency,cell number change [%],outcome
O=C(Nc1ccc(OC(F)F)cc1)c1ncc(Cl)c(Cl)c1Cl,inactive,21.1,
COc1ccc(OC)c(NC(=O)CCN2C(=O)c3cccc([N+](=O)[O-])c3C2=O)c1,inactive,12.8,
O=C(Cc1cccc(NC(=O)C2CCN(C(=O)CCc3ccccc3)CC2)c1)Nc1cccc(C(=O)N2CCCC2)c1,inactive,-25.9,
CCOC(=O)C1(Cc2ccccc2)CCN(Cc2cn[nH]c2-c2ccccc2)CC1,inactive,4.32,
Cc1nc2ccccc2nc(C)c1=NO,inactive,8.5,
COc1ccc(/C=C2/N=C(SC3CCOC3=O)N(c3cccc(OC)c3)C2=O)cc1 (centres undefined),inactive,-7.72,
COc1ccc(N2CCN(CC(=O)c3ccccc3)CC2)cc1,inactive,8.26,
O=C(NCCOC(=O)C1COc2ccccc2O1)C1COc2ccccc2O1 (centres undefined),inactive,,
CN1CCN(C(c2ccccc2)c2ccccc2)CC1,inactive,2.24,
CCC(C)(C)NC(=O)C(c1ccccc1Cl)N(C(=O)CCC(=O)Nc1cc(C)on1)C1CC1 (centres undefined),inactive,10.4,
Cn1nnnc1SCC(=O)Nc1ccccn1,5.8 µM (active),-3.74,
Cc1ccc(S(=O)(=O)NC(CC(=O)n2nc(C)cc2C)c2ccccc2)cc1 (centres undefined),inactive,,
COc1ccc(CSc2nnc(CNS(C)(=O)=O)o2)cc1,inactive,8.09,
CN(C(=O)C1CCC(=O)N(Cc2ccccc2F)C1)C1CCOCC1 (centres undefined),inactive,7.76,
CC(C)[C@H](NC(=O)c1ccco1)C(=O)NCc1ccccc1,inactive,17.1,
CCN(Cc1ccccc1)C(=O)COC(=O)c1cnc(C)cn1,inactive,,
Cc1ccc(-c2noc(C3CCCN(C(=O)c4ccccc4Br)C3)n2)cc1 (centres undefined),18.4 µM (active),-26.6,
CCC(C)NC(=O)C(=O)NCc1ccccn1 (centres undefined),inactive,4.8,
COCCNC(=O)CC(NS(=O)(=O)c1ccc(NC(C)=O)cc1)C(C)C (centres undefined),5.8 µM (active),-2.55,
